Reference: PubChem BioAssay (Tox21)
Results filed as inconclusive are left out. The source made the active and inactive calls. Calls come from the whole dose curve; as a rule, active = well fitted curve in the direction sought with a large enough effect in the repeat runs; inconclusive = weak or mixed curves; inactive = no such curve, though single readings can be large; an effect the other way counts as inactive or inconclusive.

Key:
[1] = A CellTox Green Cytotoxicity Assay to monitor cytotoxicity in HEK293 cells - 40 hour (AID 1224871); note: nearly all actives have a fitted effect of over 45% in size; note: potency is the fitted concentration of half-maximal effect
How it was run: (§1)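 Homogeneous no-lysis format: HEK293 cell suspension mixed with CellTox Green reagent, seeded, incubated 5 h at 37 C/5% CO2, then dosed by pintool with compound in DMSO.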

[2] = qHTS RealTime-Glo MT Cell Viability Assay in HEK293 cells - 16 hour (AID 1224872); note: nearly all actives have a fitted effect of over 50% in size; note: potency is the fitted concentration of half-maximal effect
How it was run: (§2)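 Assay medium contained NanoLuc luciferase plus cell-permeant prosubstrate, added with HEK293 cells at 600 cells/well. After 5 h at 37 C/5% CO2 compounds were added; plates stayed at 37 C for 40 h with serial luminescence reads.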

[3] = qHTS RealTime-Glo MT Cell Viability Assay in HepG2 cells - 8 hour (AID 1224873); note: nearly all actives have a fitted effect of over 55% in size; note: potency is the fitted concentration of half-maximal effect
How it was run: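 HepG2 cells (600/well) mixed with RealTime-Glo MT reagent, settled 5 h at 37 C/5% CO2 before compound addition. Nonlytic NanoLuc luminescence from viable-cell prosubstrate reduction read repeatedly during 40 h treatment at 37 C.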

[4] = qHTS RealTime-Glo MT Cell Viability Assay in HEK293 cells - 40 hour (AID 1224874); details: RealTime-Glo luminescence; max response: active compounds read low; note: nearly all actives have a fitted effect of over 50% in size; note: potency is the fitted concentration of half-maximal effect
How it was run: (§3)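 Measured as luminescence from the same continuously cultured HEK293 wells at successive time points (0, 8, 16, 24, 32, 40 h) after compound addition. Reagent present from seeding; dosing at 5 h; incubation 37 C.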

[5] = A CellTox Green Cytotoxicity Assay to monitor cytotoxicity in HepG2 cells - 16 hour (AID 1224876); note: nearly all actives have a fitted effect of over 45% in size; note: potency is the fitted concentration of half-maximal effect
How it was run: (§4)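 Fluorescent DNA-binding dye, 600 HepG2 cells/well, 5 h preincubation then compound in DMSO; same plates read at 0–40 h, 37 C.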

[6] = qHTS RealTime-Glo MT Cell Viability Assay in HepG2 cells - 32 hour (AID 1224877); note: nearly all actives have a fitted effect of over 55% in size; note: potency is the fitted concentration of half-maximal effect
How it was run: (§5)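 qHTS, HepG2, 600 cells/well, RealTime-Glo (NanoLuc + prosubstrate) added with cells; 5 h preincubation; DMSO compound addition; 37 C; luminescence at 0/8/16/24/32/40 h.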

[7] = A CellTox Green Cytotoxicity Assay to monitor cytotoxicity in HepG2 cells - 24 hour (AID 1224878); note: nearly all actives have a fitted effect of over 45% in size; note: potency is the fitted concentration of half-maximal effect
How it was run: as §4

[8] = A CellTox Green Cytotoxicity Assay to monitor cytotoxicity in HepG2 cells - 40 hour (AID 1224879); note: nearly all actives have a fitted effect of over 40% in size; note: potency is the fitted concentration of half-maximal effect
How it was run: as §4

[9] = qHTS RealTime-Glo MT Cell Viability Assay in HEK293 cells - 0 hour (AID 1224880); note: top concentration of the series differs between compounds; nearly all actives have a fitted effect of over 45% in size
How it was run: as §3

[10] = A CellTox Green Cytotoxicity Assay to monitor cytotoxicity in HEK293 cells - 32 hour (AID 1224881); note: nearly all actives have a fitted effect of over 40% in size; note: potency is the fitted concentration of half-maximal effect
How it was run: as §1

[11] = A CellTox Green Cytotoxicity Assay to monitor cytotoxicity in HepG2 cells - 0 hour (AID 1224882); note: nearly all actives have a fitted effect of over 35% in size
How it was run: as §4

[12] = A CellTox Green Cytotoxicity Assay to monitor cytotoxicity in HepG2 cells - 32 hour (AID 1224883); note: nearly all actives have a fitted effect of over 50% in size; note: potency is the fitted concentration of half-maximal effect
How it was run: as §4

[13] = A CellTox Green Cytotoxicity Assay to monitor cytotoxicity in HEK293 cells - 8 hour (AID 1224884); note: nearly all actives have a fitted effect of over 35% in size
How it was run: as §1

[14] = qHTS RealTime-Glo MT Cell Viability Assay in HepG2 cells - 16 hour (AID 1224885); note: nearly all actives have a fitted effect of over 50% in size
How it was run: as §5

[15] = qHTS RealTime-Glo MT Cell Viability Assay in HEK293 cells - 24 hour (AID 1224886); note: nearly all actives have a fitted effect of over 50% in size; note: potency is the fitted concentration of half-maximal effect
How it was run: as §2

[16] = qHTS RealTime-Glo MT Cell Viability Assay in HEK293 cells - 8 hour (AID 1224887); note: nearly all actives have a fitted effect of over 50% in size; note: potency is the fitted concentration of half-maximal effect
How it was run: as §3

[17] = A CellTox Green Cytotoxicity Assay to monitor cytotoxicity in HEK293 cells - 16 hour (AID 1224888); note: nearly all actives have a fitted effect of over 35% in size
How it was run: as §1

[18] = A CellTox Green Cytotoxicity Assay to monitor cytotoxicity in HepG2 cells - 8 hour (AID 1224890); note: nearly all actives have a fitted effect of over 45% in size; note: potency is the fitted concentration of half-maximal effect
How it was run: as §4

[19] = A CellTox Green Cytotoxicity Assay to monitor cytotoxicity in HEK293 cells - 24 hour (AID 1224875)
How it was run: as §1

[20] = qHTS RealTime-Glo MT Cell Viability Assay in HepG2 cells - 0 hour (AID 1224889); note: nearly all actives have a fitted effect of over 50% in size
How it was run: as §5
% is set by controls: 0 for no effect and ±100 for the full control effect.

CCOP(=S)(OCC)Oc1nc(Cl)n(C(C)C)n1
inactive: Potency [1] | Potency [2] | Potency [3] | max response [4] 3.99% | Potency [5] | Potency [6] | Potency [7] | Potency [8] | outcome [9] | Potency [10] | outcome [11] | Potency [12] | Potency [13] | Potency [14] | Potency [15] | Potency [16] | Potency [17] | Potency [18]

CC(CC(C#N)(c1ccccc1)c1ccccc1)N(C)C (stereo not drawn)
inactive: Potency [1] | Potency [2] | Potency [3] | Potency [19] | Potency [5] | Potency [6] | Potency [7] | outcome [9] | Potency [10] | outcome [11] | Potency [14] | Potency [16] | Potency [17] | Potency [20] | Potency [18]

O=C(O)c1ccc2[nH]cc(CCCCN3CC=C(c4ccccc4)CC3)c2c1
inactive: Potency [1] | Potency [2] | Potency [3] | max response [4] -1.51% | Potency [5] | Potency [6] | Potency [7] | Potency [8] | outcome [9] | Potency [10] | outcome [11] | Potency [13] | Potency [14] | Potency [15] | Potency [16] | Potency [17] | Potency [20] | Potency [18]

Cc1ncsc1CCCl
inactive: Potency [1] | Potency [2] | Potency [3] | max response [4] 3.38% | Potency [5] | Potency [6] | Potency [7] | Potency [8] | outcome [9] | Potency [10] | outcome [11] | Potency [12] | Potency [13] | Potency [14] | Potency [15] | Potency [16] | Potency [17] | Potency [18]

CCC/C(=N\OCC)C1=C(O)CC(CC(C)SCC)CC1=O (stereo not drawn)
inactive: Potency [1] | Potency [2] | Potency [3] | Potency [19] | Potency [5] | Potency [6] | Potency [7] | Potency [8] | outcome [9] | Potency [10] | outcome [11] | Potency [13] | Potency [14] | Potency [16] | Potency [17] | Potency [20] | Potency [18]

C1CCC(C2CCCCC2)CC1
inactive: Potency [1] | Potency [2] | Potency [3] | Potency [19] | Potency [5] | Potency [6] | Potency [7] | Potency [8] | outcome [9] | Potency [10] | outcome [11] | Potency [12] | Potency [13] | Potency [14] | Potency [15] | Potency [17] | Potency [20] | Potency [18]

N#CC(CCc1ccc(Cl)cc1)(Cn1cncn1)c1ccccc1 (stereo not drawn)
inactive: outcome [9] | outcome [11] | Potency [13]
active: Potency [1] 49 µM | Potency [2] 21.9 µM | Potency [3] 38.9 µM | Potency [4] 17.4 µM | Potency [5] 21.9 µM | Potency [6] 43.6 µM | Potency [7] 21.9 µM | Potency [8] 24.5 µM | Potency [10] 54.9 µM | Potency [12] 21.9 µM | Potency [15] 17.4 µM | Potency [16] 21.9 µM | Potency [18] 34.7 µM

O=C1OC(c2ccc(O)c(S(=O)(=O)O)c2)(c2ccc(O)c(S(=O)(=O)O)c2)c2c(Br)c(Br)c(Br)c(Br)c21
inactive: Potency [1] | Potency [2] | Potency [3] | max response [4] 11.8% | Potency [5] | Potency [6] | Potency [7] | Potency [8] | outcome [9] | Potency [10] | outcome [11] | Potency [12] | Potency [13] | Potency [14] | Potency [15] | Potency [16] | Potency [17] | Potency [18]
